Records with an inconclusive call do not appear. Active and inactive are the calls of the source. Unless noted, the call rests on the fitted dose curve; in most records, active means well fitted curve in the direction sought with a large enough effect in the repeat runs; inconclusive means weak or mixed curves; inactive means no such curve, though single readings can be large; an effect the other way counts as inactive or inconclusive.
Tests used:
[1] = qHTS assay to identify small molecule antagonists of the estrogen related receptor (ERR) signaling pathway from Tox21 library - cell viability counter screen (AID 1224834); further: nearly all actives have a fitted effect of over 30% in size
Method in brief: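 Fluorescence from CellTiter-Fluor gives the viability read-out, taken 30 min after reagent addition. Before that, ERR cells seeded 6 h earlier were incubated with compounds for 17.5 h at 37 C.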

[2] = target: Luciferin 4-monooxygenase (Photinus pyralis) (UniProt P08659); experiment: qHTS assay to identify small molecule inhibitors of firefly luciferase (AID 1224835); further: nearly all actives have a fitted effect of over 25% in size
Method in brief: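 Inhibition of purified Photinus luciferase is measured by luminescence. Substrate levels (D-luciferin, ATP) sit at their KM values. Each compound is tested in a concentration series.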

[3] = qHTS assay to identify small molecule agonists of the constitutive androstane receptor (CAR) signaling pathway - cell viability counter screen (AID 1224836); further: nearly all actives have a fitted effect of over 45% in size
Method in brief: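 Viability read-out: CellTiter-Fluor fluorescence after 23 h compound exposure at 37 C/5% CO2 in double-stable HepG2-CYP2B6-hCAR cells, with PK11195 present at 0.75 uM final; compounds tested in 15-point titration.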

[4] = qHTS assay to identify small molecule antagonists of the constitutive androstane receptor (CAR) signaling pathway - cell viability counter screen (AID 1224837); further: nearly all actives have a fitted effect of over 45% in size
Method in brief: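 HepG2-CYP2B6-hCAR cells, 2500/well, 4 hr pre-incubation; compound titration, 15 conc.; CITCO 50 nM final; 23 hr, 37 C/5% CO2; CellTiter-Fluor, fluorescence intensity.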

[5] = qHTS assay to identify small molecule antagonists of the estrogen related receptor signaling pathway with the pleiotropic PPARgamma coactivator (PGC) from Tox21 10K library - cell viability counter screen (AID 1224840; active means well fitted cell-killing curve with a large enough effect in the repeat runs, not every such curve was filed as active; further: nearly all actives have a fitted effect of over 40% in size)
Method in brief: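 PGC/ERR cells, 2,000/well; 6 h pre-incubation 37 C/5% CO2; cpd in DMSO via pin tool; 17.5 h 37 C; CellTiter-Fluor, 30 min; fluorescence.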

[6] = target: Thyrotropin receptor (Homo sapiens) (UniProt P16473); experiment: qHTS assay to identify small molecule agonists of the thyroid stimulating hormone receptor (TSHR) signaling pathway (AID 1224843; calls by dose curve; further: nearly all actives have a fitted effect of over 45% in size)
Method in brief: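 Screening of the Tox21 10K collection used HEK293 cells engineered with TSHR at 800 cells per well. After a 30-min room-temperature compound exposure, HTRF cAMP reagents were added and fluorescence recorded 1 h later.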

[7] = qHTS assay to identify small molecule agonists of the hypoxia (HIF-1) signaling pathway - cell viability counter screen (AID 1224844; calls by dose curve; further: nearly all actives have a fitted effect of over 50% in size)
Method in brief: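 ME-180 HRE-bla cells, 2,000/well, 0.5% dialyzed FBS; 5 hr settle, 17 hr compound at 37C/5% CO2; CCF4-AM reporter read first, then CellTiter-Glo luminescence after 30 min RT.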

[8] = qHTS assay to identify small molecule agonists of H2AX (AID 1224845; active means well fitted activation curve with a large enough effect in the signal ratio in the repeat runs, not every such curve was filed as active; the % refers to the signal ratio)
Method in brief: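 Phospho-H2AX Ser139 measured by HTRF (ex 320 nm; em 665 and 620 nm) after 24 hr antibody incubation. Compounds, 15 concentrations, 0.76% DMSO, were applied to CHO-K1 cells for 3hr at 37C before lysis.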

[9] = qHTS assay to identify small molecule agonists of H2AX - cell viability counter screen (AID 1224847; calls by dose curve;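 further: wild-type CHO-K1 cells; top concentration of the series differs between compounds; nearly all actives have a fitted effect of over 30% in size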)
Method in brief: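 CHO-K1 wt, 1000 cells/well, o/n 37C; cpds 15 conc, 3 h 37C, 0.76% DMSO; CellTiter-Glo, 30 min RT, luminescence.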

[10] = qHTS RealTime-Glo MT Cell Viability Assay in HepG2 cells - 24 hour (AID 1224867); further: nearly all actives have a fitted effect of over 50% in size
Method in brief: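 Cell number in HepG2 cultures estimated from NanoLuc luminescence generated by metabolic reduction of a prosubstrate by living cells. The homogeneous, nonlytic format allowed repeated reads at 0, 8, 16, 24, 32 and 40 h of compound exposure.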

[11] = qHTS RealTime-Glo MT Cell Viability Assay in HEK293 cells - 32 hour (AID 1224868); further: top concentration of the series differs between compounds; nearly all actives have a fitted effect of over 50% in size
Method in brief: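 Homogeneous bioluminescent viability format in HEK293 cells (600 cells/well). Following 5 h at 37 C/5% CO2, 23 nL compound was pintooled; the signal was measured repeatedly during 40 h incubation.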

[12] = A CellTox Green Cytotoxicity Assay to monitor cytotoxicity in HEK293 cells - 0 hour (AID 1224869); further: nearly all actives have a fitted effect of over 50% in size
Method in brief: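 Nonlytic real-time cytotoxicity: HEK293 + CellTox Green reagent plated, 5 h preincubation, pintool compound addition (23 nL in DMSO), 37 C for 40 h, fluorescence measured at successive time points.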

[13] = qHTS RealTime-Glo MT Cell Viability Assay in HepG2 cells - 40 hour (AID 1224870); further: nearly all actives have a fitted effect of over 50% in size
Method in brief: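 Real-time viability: cells seeded at 600 per well together with NanoLuc and cell-permeant prosubstrate, compounds added after 5 h incubation. Luminescence tracked at 0, 8, 16, 24, 32 and 40 h of exposure.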

[14] = qHTS assay to identify small molecule agonists of the hypoxia (HIF-1) signaling pathway (AID 1224846; active means well fitted activation curve with a large enough effect in the signal ratio in the repeat runs, not every such curve was filed as active; the % refers to the signal ratio)
Method in brief: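 Cell line: CellSensor HRE-bla ME-180; 2,000 cells/well; 0.5% dialyzed FBS; 5 h preincubation; DMSO compound pin transfer; 17 h, 37C, 5% CO2; CCF4-AM added; bla FRET signal scored for activation.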

[15] = qHTS assay to identify small molecule antagonists of the estrogen related receptor signaling pathway with the pleiotropic PPARgamma coactivator (PGC) from Tox21 10K library (AID 1224841; call rule not given here)
Method in brief: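 PGC/ERR cell line, 2,000 cells/well; 6 h pre-incubation 37 C/5% CO2; compounds (DMSO) pinned in; 18 h, 37 C; One-Glo, 30 min RT; luminescence.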

[16] = qHTS assay to identify small molecule agonists of the estrogen related receptor signaling pathway with the pleiotropic PPARgamma coactivator (PGC) from Tox21 10K library (AID 1224842); further: nearly all actives have a fitted effect of over 15% in size
Method in brief: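 Luminescence from One-Glo (30 min, room temperature) measured after PGC/ERR cells had 18 h at 37 C with pinned compound (23 nL in DMSO). Cells had been seeded at 2,000 per well and pre-incubated 6 h.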

[17] = qHTS assay to identify small molecule agonists of the estrogen related receptor (ERR) signaling pathway from Tox21 library (AID 1224849; calls by dose curve; further: nearly all actives have a fitted effect of over 15% in size); settings: ERR reporter cell line, ONE-Glo luciferase, 18 h; at 92.4 µM (top of the series) unless noted
Method in brief: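 ERR cells, 6 h pre-incubation 37 C/5% CO2; cpd in DMSO pinned; 18 h 37 C; ONE-Glo added, 30 min RT; luminescence read. Agonist mode, qHTS.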

[18] = target: Nuclear receptor subfamily 1 group I member 3 (Homo sapiens) (UniProt Q14994); experiment: qHTS assay to identify small molecule antagonists of the constitutive androstane receptor (CAR) signaling pathway (AID 1224838);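 further: HepG2 cells stably expressing hCAR with CYP2B6 luciferase reporter stimulated by CITCO; nearly all actives have a fitted effect of over 40% in size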
Method in brief: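 HepG2-CYP2B6-hCAR cells; 4 h pre-incubation; cpd (15 conc) + CITCO 50 nM final; 24 h, 37 C/5% CO2; ONE-Glo, luminescence.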

[19] = target: Nuclear receptor subfamily 1 group I member 3 (Homo sapiens) (UniProt Q14994); experiment: qHTS assay to identify small molecule agonists of the constitutive androstane receptor (CAR) signaling pathway (AID 1224839);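 further: HepG2 cells stably carrying human CAR and a CYP2B6 luciferase reporter; nearly all actives have a fitted effect of over 15% in size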
Method in brief: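 Luminescence read-out (ONE-Glo, 30 min, room temperature) from double-stable HepG2-CYP2B6-hCAR cells exposed 24 h to 15-point compound series in presence of 0.75 uM PK11195 final.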
On the % scale 0 is the no-effect control and ±100 the full control effect.

Chain of Nuclear receptor subfamily 1 group I member 3 (Homo sapiens) (Q14994 whole entry, looked up): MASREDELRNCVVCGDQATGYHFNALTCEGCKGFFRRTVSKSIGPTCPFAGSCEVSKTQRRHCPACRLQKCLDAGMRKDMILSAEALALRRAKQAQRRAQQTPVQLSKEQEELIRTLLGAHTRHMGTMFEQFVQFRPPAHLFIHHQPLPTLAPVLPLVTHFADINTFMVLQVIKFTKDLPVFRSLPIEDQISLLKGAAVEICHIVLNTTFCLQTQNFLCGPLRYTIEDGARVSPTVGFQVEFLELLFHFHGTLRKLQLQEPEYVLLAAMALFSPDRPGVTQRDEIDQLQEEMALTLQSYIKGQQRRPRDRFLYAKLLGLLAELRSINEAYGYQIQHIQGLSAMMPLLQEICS
Chain of Luciferin 4-monooxygenase (Photinus pyralis) (P08659 whole entry, looked up): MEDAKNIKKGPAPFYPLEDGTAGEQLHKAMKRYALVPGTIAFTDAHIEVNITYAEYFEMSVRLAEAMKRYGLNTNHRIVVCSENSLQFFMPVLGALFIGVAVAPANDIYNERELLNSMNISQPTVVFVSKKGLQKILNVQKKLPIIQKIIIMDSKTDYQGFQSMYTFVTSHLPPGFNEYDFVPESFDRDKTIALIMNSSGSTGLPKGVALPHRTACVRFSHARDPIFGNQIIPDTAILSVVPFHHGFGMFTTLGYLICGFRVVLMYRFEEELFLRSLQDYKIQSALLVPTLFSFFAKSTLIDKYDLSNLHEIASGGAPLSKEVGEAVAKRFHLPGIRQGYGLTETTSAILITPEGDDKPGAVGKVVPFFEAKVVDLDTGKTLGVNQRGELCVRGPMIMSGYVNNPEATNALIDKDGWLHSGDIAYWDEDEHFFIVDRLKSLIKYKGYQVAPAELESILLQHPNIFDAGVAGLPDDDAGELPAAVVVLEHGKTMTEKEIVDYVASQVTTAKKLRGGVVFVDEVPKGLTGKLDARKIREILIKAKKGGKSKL
Chain of Thyrotropin receptor (Homo sapiens) (P16473 whole entry, looked up): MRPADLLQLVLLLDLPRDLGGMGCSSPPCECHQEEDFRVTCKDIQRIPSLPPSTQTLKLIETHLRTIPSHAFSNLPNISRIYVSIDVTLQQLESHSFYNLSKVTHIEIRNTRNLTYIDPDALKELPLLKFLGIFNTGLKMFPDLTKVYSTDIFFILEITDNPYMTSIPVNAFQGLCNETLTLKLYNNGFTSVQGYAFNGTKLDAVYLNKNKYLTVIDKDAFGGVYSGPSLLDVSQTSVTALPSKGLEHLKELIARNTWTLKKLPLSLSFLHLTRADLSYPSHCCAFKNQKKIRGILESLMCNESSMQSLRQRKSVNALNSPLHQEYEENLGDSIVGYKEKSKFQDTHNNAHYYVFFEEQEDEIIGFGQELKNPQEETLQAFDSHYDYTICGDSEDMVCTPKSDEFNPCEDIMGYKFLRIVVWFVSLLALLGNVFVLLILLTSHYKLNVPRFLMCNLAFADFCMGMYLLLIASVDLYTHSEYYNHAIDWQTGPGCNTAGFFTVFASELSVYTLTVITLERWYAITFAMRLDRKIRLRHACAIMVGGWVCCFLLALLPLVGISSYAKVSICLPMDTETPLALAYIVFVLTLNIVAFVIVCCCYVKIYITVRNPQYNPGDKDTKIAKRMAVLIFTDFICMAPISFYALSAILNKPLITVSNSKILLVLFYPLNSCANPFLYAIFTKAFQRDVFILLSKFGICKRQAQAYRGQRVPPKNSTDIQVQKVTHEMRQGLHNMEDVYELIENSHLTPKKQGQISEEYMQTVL

OC(c1ccccc1)(c1ccccc1)C1CCNCC1
inactive: Potency [1] | Potency [2] | Potency [3] | Potency [4] | Potency [5] | Potency [6] | Potency [7] | Potency [8] | Potency [9] | Potency [10] | Potency [11] | Potency [12] | Potency [13]

CCSC(=O)N(CC)C1CCCCC1
inactive: Potency [1] | Potency [2] | Potency [3] | Potency [4] | Potency [5] | Potency [6] | Potency [7] | Potency [8] | outcome [14] | Potency [9] | Potency [10] | Potency [11] | Potency [13]

C[N+](=O)[O-]
inactive: Potency [1] | Potency [2] | Potency [3] | Potency [4] | Potency [5] | Potency [15] | outcome [16] | Potency [6] | Potency [7] | Potency [8] | outcome [14] | Potency [9] | activity change, positive = activation [17] 6.34% | Potency [10] | Potency [11] | Potency [12] | Potency [13]

O=C(Oc1ccc(Br)cc1)N1CCN2CCC1CC2
inactive: Potency [1] | Potency [2] | Potency [3] | Potency [4] | Potency [5] | Potency [6] | Potency [7] | Potency [8] | outcome [14] | Potency [9] | Potency [10] | Potency [11] | Potency [12] | Potency [13]

COCC(=O)N(c1c(C)cccc1C)N1CCOC1=O
inactive: Potency [1] | Potency [2] | Potency [3] | Potency [18] | Potency [19] | Potency [5] | Potency [15] | outcome [16] | Potency [7] | Potency [8] | outcome [14] | Potency [9] | activity change, positive = activation [17] 0.713% | Potency [10] | Potency [11] | Potency [12] | Potency [13]

CC(C)CC(N(C)C)C1(c2ccc(Cl)cc2)CCC1 (centres undefined)
inactive: Potency [1] | Potency [2] | Potency [3] | Potency [4] | Potency [5] | Potency [15] | outcome [16] | Potency [6] | Potency [7] | Potency [8] | outcome [14] | activity change, positive = activation [17] 1.9% [at 42.5 µM] | Potency [10] | Potency [11] | Potency [12] | Potency [13]

O=C(CCN1CC1)OCC(CO)(COC(=O)CCN1CC1)COC(=O)CCN1CC1
inactive: Potency [1] | Potency [2] | Potency [3] | Potency [18] | Potency [19] | Potency [5] | Potency [6] | Potency [7] | Potency [8] | outcome [14] | Potency [9] | Potency [10] | Potency [11] | Potency [12] | Potency [13]

C[N+](C)=CCl
inactive: Potency [1] | Potency [2] | Potency [3] | Potency [4] | Potency [5] | Potency [6] | Potency [7] | Potency [8] | outcome [14] | Potency [9] | Potency [10] | Potency [11] | Potency [12] | Potency [13]

— PubChem BioAssay (Tox21)
